MPTP inh – inhibitors of mitochondrial permeability transition pore; inhibition, % at 10 µM; isolated mouse mitochondria, Ca2+ swelling absorbance, 30 min; actives 1.4% (n = 360,000); AID 602449;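 active = inhibition of 50% or more, scaled per plate between neutral and stimulator controls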;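 also: 0% = DMSO wells given calcium and 100% = 1 mM EGTA wells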
F508del corr – CFTR F508del correction in bronchial cells; CFBE cells, YFP halide quenching; stimulated with forskolin plus potentiator P3; % fluorescence drop versus neutral controls; activity (quench increase), % at 7.58 µM; actives 0.36% (n = 350,000);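 active = mean added fluorescence quench of at least 8% versus neutral control, with both replicates also reaching 8%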;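 also: cells transiently co-express mutant CFTR-F508del with the halide-sensitive YFP; corrector assay measuring rescue of mutant channel to the surface after 24 h compound exposure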
ATG4B inh – ATG4B (human) cysteine protease inhibition. actives 0.51% (n = 340,000). inhibition, % at 8.33 µM. ATG4B cleavage of LC3-PLA2, NBD-HPC fluorescence, 1 h. Q9Y4P1. AID 504462; in the data active = inhibition above about 40%
SKN-1 block – C. elegans SKN-1 inhibition. C. elegans VP596 Pgst-4::GFP/RFP ratio, acrylamide-induced, 24 h. inhibition, % at 21.8 µM. actives 0.49% (n = 360,000);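 active = interference check ratio from 0.5 to 1.5 plus GFP to RFP signal ratio inhibition reaching or exceeding a fixed threshold, cut at about 30% in these data, passing the limit was not always enough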
NRP1-CendR mod – modulators of CendR peptide binding to human neuropilin-1; O14786; inhibition, % at 25 µM; FAM-RPARPAR peptide binding to NRP-1, fluorescence polarization; actives 0.85% (n = 360,000);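 active = inhibition or corrected inhibition above about 18%, plus a signal ratio from 0.5 to 1.5, limit read from the data, passing the limit was not always enough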
Target sequence (O14786 whole entry, looked up): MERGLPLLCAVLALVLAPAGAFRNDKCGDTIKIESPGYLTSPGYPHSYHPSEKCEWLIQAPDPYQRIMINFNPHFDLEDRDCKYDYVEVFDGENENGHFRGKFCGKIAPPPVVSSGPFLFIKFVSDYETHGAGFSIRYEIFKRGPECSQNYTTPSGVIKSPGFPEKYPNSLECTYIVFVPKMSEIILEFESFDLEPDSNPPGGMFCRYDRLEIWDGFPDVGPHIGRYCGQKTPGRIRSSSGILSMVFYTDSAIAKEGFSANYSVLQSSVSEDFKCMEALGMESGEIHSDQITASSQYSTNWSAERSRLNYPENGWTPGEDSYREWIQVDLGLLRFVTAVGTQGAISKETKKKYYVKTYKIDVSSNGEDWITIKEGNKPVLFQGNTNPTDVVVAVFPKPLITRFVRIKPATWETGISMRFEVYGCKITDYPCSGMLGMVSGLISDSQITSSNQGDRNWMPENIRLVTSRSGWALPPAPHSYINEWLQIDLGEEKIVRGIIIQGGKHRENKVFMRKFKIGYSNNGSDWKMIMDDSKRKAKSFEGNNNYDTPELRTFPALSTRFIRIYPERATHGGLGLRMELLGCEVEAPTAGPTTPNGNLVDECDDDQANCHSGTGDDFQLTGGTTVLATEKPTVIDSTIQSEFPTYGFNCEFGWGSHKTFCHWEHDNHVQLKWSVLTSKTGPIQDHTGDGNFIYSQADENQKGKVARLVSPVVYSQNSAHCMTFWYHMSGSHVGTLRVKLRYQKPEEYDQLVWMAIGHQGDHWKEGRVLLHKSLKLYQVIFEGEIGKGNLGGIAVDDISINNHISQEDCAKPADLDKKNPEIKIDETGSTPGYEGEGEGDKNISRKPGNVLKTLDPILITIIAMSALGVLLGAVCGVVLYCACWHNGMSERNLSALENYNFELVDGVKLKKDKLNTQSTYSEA
MPTP counter – mitochondrial membrane potential, counter-screen; shares compounds with MPTP inh; isolated mitochondria, Rhodamine 123 fluorescence; AID 624504; actives 78% (n = 5,000); inhibition, % at 10 µM; in the data active = inhibition above about 22%;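 also: 0% = DMSO vehicle and 100% = positive control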
MPTP abs DR – dose response confirmation of mitochondrial permeability transition pore inhibitors. shares compounds with MPTP inh. isolated mitochondria swelling, absorbance. IC50, µM. actives 58% (n = 780). AID 651561; in the data active = IC50 below about 20 µM
MPTP cs DR – counter-screen for mitochondrial permeability transition pore inhibitors, dose response. shares compounds with MPTP inh. isolated mitochondria counterscreen, fluorescence read-out. IC50, µM. actives 49% (n = 780). AID 651564; in the data active = IC50 below about 80 µM
An asterisk follows results filed as active; nt = not tested or not shown. Only some compounds are listed: those with a hit (about 2.7% of all), similar ones and a draw of the others.

SMILES	MPTP inh	F508del corr	ATG4B inh	SKN-1 block	NRP1-CendR mod	MPTP counter	others
CNC[C@@H]1Oc2ncc(Br)cc2C(=O)N([C@H](C)CO)C[C@@H]1C	nt	2	nt	nt	nt	nt
O=C(NCCNC(=O)c1cc(OCC(F)(F)F)ccc1OCC(F)(F)F)Nc1cccc(C(F)(F)F)c1	72*	nt	-5	30	-1	88*
C[C@@H]1CN([C@@H](C)CO)C(=O)c2cc(NS(=O)(=O)c3ccc(Cl)cc3)ccc2O[C@@H](C)CCCCO[C@H]1CN(C)C(=O)C1CCCCC1	nt	0	nt	nt	nt	nt
Cc1ccc(NC(=S)NNc2ccc(C(=O)O)cc2[N+](=O)[O-])cc1C	54*	-5	-2	-16	11	64*
Cc1ccccc1OCCSCc1nc2ccccc2[nH]1	79*	nt	-4	5	-1	67*
CCOC(=O)c1sc(NC(=O)CSc2nc(-c3ccco3)cc(C(F)(F)F)n2)c(C#N)c1C	84*	nt	-1	13	1	7	MPTP abs DR=4*;MPTP cs DR=<2.5*
CC1CCCN(c2nc3ccccc3nc2C(C#N)S(=O)(=O)c2ccccc2)C1 (stereo not given)	82*	nt	-5	7	-16	83*
Clc1ccc(-c2nnc(SCc3nc4ccccc4[nH]3)o2)c(Cl)c1	2	nt	8	-6	10	nt
NS(=O)(=O)c1cccc(NC(=O)Nc2ccc(Cl)cc2)c1	89*	1	12	10	-1	86*
CCOc1ccc(NC(=S)c2ccncc2)cc1	56*	nt	-2	-3	3	8	MPTP abs DR=19*;MPTP cs DR=31*
Cc1noc(C)c1NC(=O)N(C)C[C@H]1Oc2c(NC(=O)Nc3ccc(C(F)(F)F)cc3)cccc2C(=O)N([C@@H](C)CO)C[C@@H]1C	nt	2	nt	nt	nt	nt
CC(C)CNC(=O)C(=O)Nc1ccc2c(c1)N(S(=O)(=O)c1cccs1)CCC2	0	0	7	2	10	nt
CC(C)(C)c1nc(NC(=O)Nc2ccccc2)sc1Br	94*	1	17	17	2	80*
O=C(Nc1ccc(Cl)cc1)c1cccc(S(=O)(=O)Nc2ccccn2)c1	0	2	3	12	15	nt
O=C(C[C@H]1C[C@@H]2c3cc(NC(=O)Cc4ccncc4)ccc3O[C@@H]2[C@@H](CO)O1)NCCN1CCCCC1	nt	1	nt	nt	nt	nt
COc1ccc(NS(=O)(=O)c2cccc(NC(=O)c3ccc(S(=O)(=O)N4CCCCCC4)cc3)c2)cc1	84*	nt	-10	-1	6	86*
CC(C)(C)c1ccc(-c2cn(-c3ccc(Br)cc3)c3[n+]2CCCS3)cc1	53*	3	5	3	3	99*
C=C(C)c1cccc(C(C)(C)NC(=O)Nc2ccc(C(C)=O)cc2)c1	82*	nt	-11	4	-5	83*
Cc1noc(C)c1NC(=O)N(C)C[C@H]1Oc2ccc(NC(=O)Nc3ccccc3)cc2C(=O)N([C@@H](C)CO)C[C@@H]1C	nt	-3	nt	nt	nt	nt
O=C(COc1ccc([N+](=O)[O-])cc1)NNC(=O)c1cccnc1	1	1	-2	-18	7	nt
CCN(CC)S(=O)(=O)c1ccc(N2CCN(c3ccccc3OC)CC2)c(N)c1	108*	1	-12	-22	12	98*
CC(C)(C)OC(=O)[C@H](Cc1ccccc1)NC(=O)c1[nH]cnc1C(=O)N[C@@H](Cc1ccccc1)C(=O)OCc1ccccc1	1	2	-22	7	16	nt
NCCCCc1ccc2ccc3cccc4ccc1c2c34	89*	1	6	-8	2	-15	MPTP abs DR=6.2*;MPTP cs DR=53*
C[C@@H]1CCCCO[C@@H](CN(C)C(=O)CCCN(C)C)[C@H](C)CN([C@H](C)CO)C(=O)c2cc(NC(=O)NC3CCCCC3)ccc2O1	nt	2	nt	nt	nt	nt
Cc1cc(C)c2sc(N(CCCN(C)C)C(=O)c3ccc(S(=O)(=O)N4CCCc5ccccc54)cc3)nc2c1	64*	-8	12	-11	-12	-16
SMILES	MPTP inh	F508del corr	ATG4B inh	SKN-1 block	NRP1-CendR mod	MPTP counter	others
CC1CCc2c(C(=O)Nc3ccccn3)csc2C1 (stereo not given)	0	3	-5	29	8	nt
Cc1nnc(N/N=C/c2cc([N+](=O)[O-])c(N3CCC(C)CC3)cc2N2CCC(C)CC2)n1N	83*	nt	7	-5	-1	66*
CC1(C)CC(=O)C(=Cc2cn(CCC#N)nc2-c2ccc(Cl)cc2)C(=O)C1	77*	nt	7	2	-13	59*
CC(C)C(=O)NC(c1ccc([N+](=O)[O-])cc1)c1c(O)ccc2ccccc12 (stereo not given)	87*	nt	6	13	-11	77*
COc1ccc(N/C=C\C(=O)c2ccc3c(c2)OCO3)cc1OC	1	nt	-21	0	-9	nt
Brc1ccc2nc(-c3ccc(CN4CCC5(CC4)CNc4ccccc45)cc3)c(-c3ccccc3)nc2c1	nt	4	nt	nt	nt	nt
Cc1nn(-c2ccccc2)c(N2CCCC2)c1/C=N/NC(=O)c1cc2ccccc2cc1O	97*	nt	6	5	-40	70*
Cc1cc(/C=C2/SC(=S)N(c3cccc(Cl)c3)C2=O)c(C)n1-c1cccnc1	63*	nt	-7	8	-98	78*
C(=N\Nc1nc(-c2ccccc2)cs1)/c1ccncc1	-1	0	-10	14	-2	nt
CN1CCC(OC(c2ccccc2)c2ccccc2)CC1	1	4	-3	11	-14	nt
Cc1cc(NC(=O)Nc2ccccc2F)ccc1Br	84*	-2	-2	7	-18	91*
C[C@H](CO)N1C[C@H](C)[C@H](CN(C)S(=O)(=O)c2ccc(Cl)cc2)Oc2ccc(NS(=O)(=O)c3ccc(Cl)cc3)cc2C1=O	nt	-3	nt	nt	nt	nt
C[C@H](CO)N1C[C@H](C)[C@H](CN(C)S(=O)(=O)c2ccccc2)Oc2ccc(NS(=O)(=O)c3ccc(Cl)cc3)cc2CC1=O	nt	0	nt	nt	nt	nt
O=C1CCC(C(=O)OCc2nnc(-c3ccc(Cl)cc3)o2)=NN1	-1	-2	5	14	7	nt
O=C(NNC(=S)Nc1cccc2ccccc12)c1cccc(Br)c1	68*	nt	26	-8	6	87*
Cc1noc(C)c1NC(=O)Nc1ccc2c(c1)C(=O)N([C@H](C)CO)C[C@H](C)[C@@H](CN(C)Cc1ccc(C(F)(F)F)cc1)OCCCC[C@H](C)O2	nt	1	nt	nt	nt	nt
C[C@@H]1CN([C@H](C)CO)C(=O)c2cc(NS(=O)(=O)c3ccc(F)cc3)ccc2O[C@@H]1CN(C)C(=O)Nc1ccc(C(F)(F)F)cc1	nt	1	nt	nt	nt	nt
CN1CCN(/N=C/c2ccc(Cl)c(Cl)c2)CC1	90*	nt	6	28	-9	-4
C[C@H]1CN([C@@H](C)CO)S(=O)(=O)c2ccc(C#Cc3ccccn3)cc2O[C@H]1CN(C)Cc1cccc(F)c1	nt	1	nt	nt	nt	nt
